U2OS ROS induce = raises reactive oxygen species in U2OS cancer cells. U2OS ROS induction, H2DCF-DA fluorescence. ROS induction (% of piperlongumine), % at 10 µM. hit rate 2% among 46,000. AID 624156; in the data active = ROS induction above about 79%, passing the limit was not always enough;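 also: 0% = DMSO vehicle median and 100% = reference compound median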
YB-1 expression = YB-1 expression inhibition. U2OS, qRT-PCR YB-1 vs CDIP delta delta Cp, 16 h; hits give high values; zero = DMSO, each unit about twofold. delta delta Cp (YB-1 minus CDIP) (no concentration beside the values). hit rate 0.37% among 30,000. AID 434959;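 active = delta delta Cp rounded down to an integer at or above 3, about 3 SD of DMSO wells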;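 also: higher means less YB-1 transcript or more CDIP transcript relative to DMSO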
PD-1 reverse act = reversal of PD-1 mediated T-cell inhibition | activation, % (no concentration beside the values) | primary human CD4 T cells, PD-L1 beads, CellTiter-Glo 96 h | 29,000 tested, under 10 active; call rule not given here;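 also: 0% = median vehicle wells and 100% = positive control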
Active calls of the source: *; . = no result shown. Compounds with a hit are over-represented: about 2.1% of the library has one in this group of screens.

SMILES	U2OS ROS induce	YB-1 expression	PD-1 reverse act
Cc1cc2nc(SCc3ccccc3C#N)[nH]c2cc1C	127*	.	0
CC(C)(C)CC(=O)NCc1cn2ccsc2n1	-13	.	.
C[C@@H]1CCCCO[C@H](CN(C)S(C)(=O)=O)[C@@H](C)CN([C@H](C)CO)C(=O)c2cc(NC(=O)Cc3ccccc3)ccc2O1	5	0.014	1
O=C(O)CSc1nnc(Cn2c(=O)sc3ccccc32)n1-c1cccc(C(F)(F)F)c1	40	.	.
COc1ccc(/C=C/C(=O)CC(=O)/C=C/c2cccc(O)c2OC)cc1O	98*	-0.52	.
Cc1ccc(S(=O)(=O)Nc2ccc3c(c2)C(=O)N([C@@H](C)CO)C[C@@H](C)[C@@H](CN(C)Cc2ccc(Oc4ccccc4)cc2)O3)cc1	10	0.053	.
C[C@H](CO)N1C[C@H](C)[C@H](CN(C)Cc2ccc(C(=O)O)cc2)Oc2ccc(NC(=O)Cc3cn(C)c4ccccc34)cc2C1=O	-5	0.24	1
C=C1C(=O)O[C@@H]2/C=C(\CO)CCC/C(C)=C/[C@H](O)C12 (stereo partly drawn)	45	-0.27	-5
COc1ccc(CN(C)C[C@H]2Oc3ccc(NC(=O)C4CC4)cc3CC(=O)N([C@@H](C)CO)C[C@@H]2C)cc1	5	-0.19	.
COc1ccc(S(=O)(=O)Nc2cccc3c2O[C@@H](CN(C)Cc2ccc(Oc4ccccc4)cc2)[C@H](C)CN([C@H](C)CO)C3=O)cc1	19	-0.81	1
C=C1C(=O)O[C@@H]2CC=C(CCC(C)O)C(C)C[C@@H]12 (stereo partly drawn)	50	0.32	-8
COc1cc(O)cc(C2=C(C)CC(O)C2=O)c1 (stereo not drawn)	-7	-0.42	2
O=C1O[C@@H](c2ccccc2)[C@@H](c2ccccc2)N2[C@@H](c3ccccc3OCCO)[C@]3(C(=O)Nc4ccccc43)[C@@H](C(=O)O)[C@H]12	6	-0.033	.
CNC(=S)N(Cc1ccco1)C1CC(=O)N(c2ccc(C(=O)OC)cc2)C1=O (stereo not drawn)	16	.	-4
CCN1CNC(=S)N(C2CCCCC2)C1	-8	.	.
C[C@H](CO)N1C[C@H](C)[C@@H](CN(C)Cc2ccc(Oc3ccccc3)cc2)Oc2c(NC(=O)C3CC3)cccc2C1=O	84*	-0.089	-2
C[C@H](CO)N1C[C@H](C)[C@H](CN(C)C(=O)Nc2ccc3c(c2)OCO3)Oc2c(NC(=O)Nc3ccc(C(F)(F)F)cc3)cccc2C1=O	23	-0.59	-3
Cn1c(SCCCN2C(=O)c3cccc4cccc(c34)C2=O)nnc1-c1cccs1	38	.	0
COCCOC(=O)N1C(=O)[C@@]2(c3ccccc31)[C@H](C(=O)N1CCN(c3ncccn3)CC1)[C@H]1C(=O)O[C@H](c3ccccc3)[C@H](c3ccccc3)N1[C@@H]2c1ccccc1OCCO	122*	-0.23	.
C[C@H](CO)N1C[C@H](C)[C@@H](CN(C)Cc2ccc(C(F)(F)F)cc2)Oc2ccc(NC(=O)Cc3cn(C)c4ccccc34)cc2C1=O	109*	0.036	1
COC(=O)c1ccc(NC(=O)CN(C)S(=O)(=O)c2ccccc2)cc1	.	.	1
COc1ccc(C)cc1N(CC(=O)Nc1ccc(I)cc1C)S(C)(=O)=O	18	.	1
CN(/N=C/c1ccccc1)C1=NS(=O)(=O)c2ccccc21	96*	0.073	1
COC(=O)c1cc2c(=O)n3ccccc3nc2n(C(C)C)c1=N	-4	.	.
O=S(=O)(NCC1CCCO1)c1ccc(Br)cc1 (stereo not drawn)	30	-0.14	2
SMILES	U2OS ROS induce	YB-1 expression	PD-1 reverse act
O=C1O[C@H](c2ccccc2)[C@H](c2ccccc2)N2[C@H]1[C@@H](C(=O)N1CCN(c3ncccn3)CC1)[C@]1(C(=O)Nc3ccccc31)[C@H]2c1ccccc1OCCO	170*	-0.21	.
COc1ccc(NC(=O)N(C)C[C@@H]2Oc3ccc(NC(=O)C4CC4)cc3CC(=O)N([C@H](C)CO)C[C@H]2C)cc1	120*	-0.32	1
CCOC(=O)C1C(=O)C(=O)Nc2ccccc21 (stereo not drawn)	5	0.039	2
O=C1C(C=NCCc2c[nH]c3ccccc23)=C(O)c2ccccc21	18	.	.
COc1cc(OC)cc(-c2nnc(SCc3cccc(C(=O)O)c3)o2)c1	23	.	2
COC(=O)C(C)Sc1nnc2c3ccccc3n(Cc3ccccc3)c2n1 (stereo not drawn)	146*	.	-5
O=C(COc1ccc(C2CCCCC2)cc1)Nc1cccc2ncccc12	0	.	-6
COc1ccc(NC(=O)Nc2cccc3c2O[C@H](CN(C)Cc2ccc(Oc4ccccc4)cc2)[C@H](C)CN([C@@H](C)CO)C3=O)cc1	89*	0.13	-4
COc1cccc(S(=O)(=O)N(C)C[C@@H]2Oc3ncc(C#Cc4ccc(C(F)(F)F)cc4)cc3C(=O)N([C@H](C)CO)C[C@@H]2C)c1	129*	0.71	.
CCc1cc(-c2n[nH]c(C)c2-c2nc(C)cs2)c(O)cc1OCc1ccc([N+](=O)[O-])cc1	48	.	-3
O=C1N(Cc2ccccc2)Cc2ccccc2[C@H]2OC(c3ccc(OCCCO)cc3)=N[C@@]12CCS(=O)(=O)c1ccccc1	243*	0.13	.
N#Cc1cccc2cccc(Sc3ccccc3)c12	-1	0.17	-2

From PubChem BioAssay
